Hit rate of the full screen: of about 2,100 compounds, about 480 (23%) were called active. Not shown: some 5% with an inconclusive outcome.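 How the source made its calls: active means fitted curve reaches 40% activation at or below the top valid concentration, in every replicate test; inconclusive means replicate tests disagree on the call; inactive means the rest, including activity in the opposite direction.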 These entries were drawn from the full list. Entries with a potency or affinity are not part of this list.
Experiment: activators raising PGC1a acetylation in cells, dose response, cell-based, cherry-picked samples, set 6 (AID 720513);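 further: cells made to overexpress flag tagged PGC1a plus GCN5 acetyltransferase by viral infection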
Details: U2OS PGC1a acetylation AlphaLISA, overnight, 0 = neutral, -100 = inhibitor control; series mostly up to 19.5 µM

outcome, inactive:
CN(C)S(=O)(=O)N1CCC(Cc2ccccc2)CC1
CCCOc1cccc(C(=O)Nc2cc(NC(=O)c3ccco3)ccc2OC)c1
CCCCNC(=O)c1ccc(CS(=O)(=O)c2ccccc2OC)o1
O=C(Nc1ccc(F)cc1)N1CC(=O)N2[C@@H](CO)[C@@H](c3ccc(-c4ccccc4)cc3)[C@@H]2C1
CC(C)c1ccc(CNc2ccc([N+](=O)[O-])cn2)cc1
COc1ccc(-c2ccc(OC)cc2C(=O)O)cc1
Cc1nc(NCCc2ccccc2)c2nnn(Cc3ccccc3Cl)c2n1
O=C(NC1CCCCCCC1O)c1ccccc1 (stereo unspecified)
CSc1ncccc1C(=O)N1CCN(C(=O)c2ccccc2)CC1
CO[C@@H]1CN(C)C(=O)c2cc(NC(C)=O)ccc2OC[C@@H](C)N(Cc2ccccc2C(=O)O)C[C@@H]1C
C=CCn1c(SCC(=O)NCc2ccccc2)nnc1-c1ccccc1O
Cc1cc(SCC(=O)NC(=O)NCc2ccco2)nc2ccccc12
COc1ccc(OC)c(Nc2ccc(C(=O)O)cc2[N+](=O)[O-])c1
COc1ccccc1/C=C/c1nc2ccc(OC(C)=O)cc2c(=O)o1
C[C@@H]1CN([C@@H](C)CO)C(=O)c2cc(NC(=O)c3ccncc3)ccc2O[C@@H](C)CCCCO[C@@H]1CN(C)Cc1ccncc1
CC(=O)Cc1nsc(NC(=O)c2cccc(F)c2)n1
CCCN1CCN(S(=O)(=O)c2ccc3c(c2)CC(C)N3C(=O)C2CC2)CC1 (stereo unspecified)
c1ccc2c(-c3nn4nnnc4c4ccccc34)cccc2c1
COCCCNC(=O)c1ccc(CSCc2ccc(C)cc2)o1
COc1ccc(-c2cnc3c(c2)C(=O)N([C@H](C)CO)C[C@@H](C)[C@@H](CN(C)C(=O)Nc2c(C)noc2C)O3)cc1
C[C@@H]1CN([C@H](C)CO)C(=O)c2cc(NC(=O)Cc3cn(C)c4ccccc34)ccc2O[C@@H]1CN(C)C(=O)Nc1ccccc1
COc1cccc(NC(=O)N(C)C[C@@H]2OCc3ccccc3-c3c(n(C)c4ccccc34)C(=O)N([C@@H](C)CO)C[C@H]2C)c1
O=C(C[C@@H]1CC[C@@H]2[C@H](COC[C@@H](O)CN2S(=O)(=O)c2ccc(Cl)cc2)O1)N[C@@H]1CCN(Cc2ccccc2)C1
CC(Nc1ccccc1)c1cc(Cl)ccc1O (stereo unspecified)
O=C(c1ccc(N2CCCC2=O)cc1)N1CCCCCC1
CO[C@H]1CN(C)C(=O)c2ccc(NC(=O)C3CCOCC3)cc2OC[C@@H](C)N(C)C[C@@H]1C
COc1cc(NC(=O)CCN2CCN(C)CC2)cc(OC)c1
Cc1cc(F)cc(-c2cc(C(=O)NCc3ccccc3)[nH]n2)c1
O=C(CCN1C(=O)/C(=C/c2ccccc2)SC1=S)NCCCN1CCOCC1
O=C1/C(=C\c2ccco2)SC(=S)N1Cc1ccccc1
CC(/C=C1\SC(=O)N(CCCC(=O)O)C1=O)=C\c1ccccc1
CCOc1c(Br)cc(/C=C2/SC(=O)N(CC(=O)N3CCCC3)C2=O)cc1OC
O=S(=O)(NCCSc1ccc(Cl)cc1)c1ccc(F)cc1
Cc1ccc(-c2ccc3c(c2)O[C@@H](CN(C)C(=O)C2CCCCC2)[C@H](C)CN([C@H](C)CO)S3(=O)=O)cc1
COc1ccc(NC(=O)N[C@H]2CC[C@H](CCn3cc(-c4ccccc4F)nn3)O[C@@H]2CO)cc1
O=C(O)c1cccn1Cc1ccccc1F
Cc1c(CNCCc2ccc(Cl)cc2)c(C(=O)O)c(C)n1-c1ccccc1
C[C@@H]1CCCCO[C@H](CN(C)Cc2ccc(C(F)(F)F)cc2)[C@H](C)CN([C@H](C)CO)C(=O)c2cc(NC(=O)Cc3ccccc3)ccc2O1
CC(C)NC(=O)c1c(O)c2ccccc2[nH]c1=O
COc1ccc(S(=O)(=O)N(C)C[C@@H]2Oc3ccc(NS(=O)(=O)c4cn(C)cn4)cc3C(=O)N([C@H](C)CO)C[C@@H]2C)cc1
CCOc1ccc(S(=O)(=O)/N=C(/Nc2ccc(C(C)=O)cc2)c2ccccc2)cc1
Cc1cc(NS(=O)(=O)c2ccc(NC(=O)CCCOc3ccccc3)cc2)no1
NC(=NC(=O)c1ccccc1)N1CCOCC1
Cc1ccccc1Nc1ncnc2c1cnn2-c1ccccc1
O=C(c1ccc(F)cc1)N(C(=O)c1ccc(F)cc1)c1ncccn1
O=S(=O)(c1ccc(Br)cc1)n1ccc2ccccc21
COC(=O)Nc1ccc(S(=O)(=O)N(CCO)CC(F)(F)C(F)F)cc1
COC(=O)c1ccc(Cl)c(NC(C)=O)c1
Cc1cc(C(=O)OCC(=O)N(C)c2ccccc2)ccc1[N+](=O)[O-]
CCOc1cc(CNC2CCCC2)cc(Cl)c1OCc1ccc(F)cc1
O=C(C[C@H]1CC[C@@H](NS(=O)(=O)c2ccc(F)cc2)[C@H](CO)O1)N1CCN(c2ccccc2)CC1
O=C(C[C@@H]1CC[C@@H](NS(=O)(=O)c2ccc(F)cc2)[C@H](CO)O1)N1CCN(c2ccccc2)CC1
C=CC[C@@H](CC(=O)N[C@@H](CO)Cc1ccccc1)C(=O)N[C@@H](COC(=O)[C@@H](CC=C)CC(=O)OC(C)(C)C)Cc1c[nH]c2ccccc12
COc1ccc(NC(=O)Nc2ccc3c(c2)CC(=O)N([C@H](C)CO)C[C@H](C)[C@@H](CN(C)CC2CCCCC2)O3)cc1
Cc1nc(SCC(=O)OCc2ccccc2)c(C#N)c(-c2ccccc2)c1C(=O)Nc1ccccc1
CNC(=O)COC(=O)c1cc(-c2ccco2)nc2ccccc12
COCC(=O)N1CC(=O)N2[C@@H](CO)[C@H](c3ccc(-c4ccncc4)cc3)[C@@H]2C1
O=C(NCc1cccc(Cl)c1)c1ccc(-n2ccnc2)c2ccoc12
O=C(Nc1cccc(OC(F)(F)F)c1)c1ccc(-c2cccnc2)c2ccoc12
CC(Oc1ccc2c3c(c(=O)oc2c1)CCC3)C(=O)N[C@@H](Cc1ccccc1)C(=O)O (stereo partly specified)
Nc1ncnc(NCc2ccc(F)cc2)c1[N+](=O)[O-]
COc1cccc(S(=O)(=O)N2C[C@@H]3N[C@H](C2)C3c2ccc(-c3ccccc3C)cc2)c1 (stereo partly specified)
O=C(C1CCCCC1)N1C[C@@H]2N[C@H](C1)C2c1ccc(-c2cccc(F)c2)cc1 (stereo partly specified)
N#Cc1cccc(-c2ccc([C@@H]3[C@@H]4CN(S(=O)(=O)c5ccc(-c6ccccc6)cc5)C[C@H]3N4)cc2)c1
COc1ccccc1-c1ccc([C@@H]2[C@@H]3CN(S(=O)(=O)c4ccc(-c5ccccc5)cc4)C[C@H]2N3)cc1
N#Cc1ccc(-c2ccc([C@@H]3[C@@H]4CN(S(=O)(=O)c5ccc(-c6ccccc6)cc5)C[C@H]3N4)cc2)cc1
O=S(=O)(c1ccc(-c2ccccc2)cc1)N1C[C@@H]2N[C@H](C1)[C@@H]2c1ccc(-c2cccnc2)cc1
COc1cccc(-c2ccc(C3[C@@H]4CN(C(=O)C5CC5)C[C@H]3N4)cc2)c1 (stereo partly specified)
C[C@@H]1CN([C@H](C)CO)C(=O)c2cc(/C=C/c3ccccc3)cnc2O[C@@H]1CN(C)Cc1cccnc1
COc1cc(CNCCN2CCOCC2)ccc1OCc1ccc(Cl)cc1Cl
C[C@@H]1CN([C@H](C)CO)C(=O)c2cc(C#Cc3ccccc3)cnc2O[C@@H]1CN(C)C(=O)c1ccccn1
O=C(CN1C(=O)C2CC=CCC2C1=O)Nc1nccs1 (stereo unspecified)
CN(C)CCCNC(=O)CC1C[C@H](C(=O)N2CCCCC2)[C@@]2(CCc3ccccc3)c3[nH]c4ccccc4c3CCN2C1=O (stereo partly specified)
COc1ccc(-n2c(C)c([N+](=O)[O-])c3ccc(O)c(CN(C)C)c32)cc1
COc1cc(O)c(C(CC(=O)N2CCOCC2)c2ccc(N(C)C)cc2)c(OC)c1 (stereo unspecified)
CNC[C@H]1Oc2ccc(NC(=O)CCN3CCOCC3)cc2C(=O)N([C@H](C)CO)C[C@H]1C
C=CCN(c1ccc(C(=O)Nc2ccc3c(c2)OCO3)cc1)S(C)(=O)=O
Cc1cccc(S(=O)(=O)N2C[C@@H]3N[C@H](C2)C3c2ccc(-c3ccccc3C)cc2)c1 (stereo partly specified)
N#Cc1ccc(-c2ccc(C3[C@@H]4CN(S(=O)(=O)c5ccc(F)cc5)C[C@H]3N4)cc2)cc1 (stereo partly specified)
CCCSc1nnc(Sc2nnnn2-c2ccccc2)s1
COc1ccc(CCN2C(=O)c3[nH]nc(-c4ccccc4O)c3C2c2ccccc2)cc1OC (stereo unspecified)
COc1ccc(CCN2C(=O)CC(C(C)c3ccccc3)C2=O)cc1OC (stereo unspecified)
CCCCN(C)Cc1c(C)[nH]c2ccccc2c1=O
CC1(Cc2ccc(Cl)cc2)C(=O)Nc2ccc(-c3cccnc3)cc21 (stereo unspecified)
COc1ccccc1-c1ccc([C@@H]2[C@@H](CO)N(C(C)=O)C23CN(C(C)=O)C3)cc1
CO[C@H]1CN(C)C(=O)c2cc(NC(=O)Nc3ccc(Cl)cc3)ccc2OC[C@H](C)NC[C@@H]1C
CO[C@H]1CN(C)C(=O)c2ccc(NC(=O)c3ccc(-c4ccccc4)cc3)cc2OC[C@H](C)NC[C@@H]1C
CCc1oc2c(C)c(O)ccc2c(=O)c1-c1ccc2ccccc2n1
CC1CCCN(Cc2c(O)ccc3c4c(c(=O)oc23)CCCC4)C1 (stereo unspecified)
N#Cc1ccc(Cn2c(=O)c(C#N)c3n(c2=O)CCC3)cc1
CC(C)Cn1cnc2c(N)nc3ccccc3c21
